Screens: PubChem BioAssay, National Center for Advancing Translational Sciences (NCATS)
Only some compounds are listed: those with a hit (about 13% of all), similar ones and a draw of the others.
Lassa entry inh: Lassa virus entry inhibition | 300,000 compounds, 1.2% hits | AID 540256 | Potency, µM (doses to about 37.9 µM), without a hit: top-dose activity change, negative = inhibition, actives largely listed as inhibitors | Lassa virus pseudotype entry inhibition, cell reporter; calls by dose curve; tested in HEK293 cells; also: potency is read from the fitted curve at half-maximal effect; % is scaled to controls: 0 for no effect and ±100 for the full control effect; nearly all actives have a fitted effect of over 50% in size
FMDV inh: foot and mouth disease virus antiviral activity | FMDV antiviral cell-based qHTS | 410,000 compounds, 1.2% hits | Potency, µM (highest dose often 57.9 µM), for inactives: at the highest dose activity change, negative = inhibition, most hits filed as inhibitors | AID 1159524; calls by dose curve; tested in HEK293T cells; also: read-out not given here; potency is read from the fitted curve at half-maximal effect; % is scaled to controls: 0 for no effect and ±100 for the full control effect; nearly all actives have a fitted effect of over 45% in size
MARV entry inh: inhibitors of Marburg virus binding or cell entry | Marburg virus pseudotyped entry inhibition, cell reporter | Potency, µM (highest dose often 37.8 µM), inactives show at the highest dose activity change, negative = inhibition, usual class: inhibitors | 300,000 compounds, 1.8% hits | AID 540276; calls by dose curve; tested in HEK293 cells; also: potency is read from the fitted curve at half-maximal effect; % is scaled to controls: 0 for no effect and ±100 for the full control effect
Shiga toxin inh: Shiga toxin inhibition; Vero cells, Shiga toxin protein synthesis inhibition reporter; inhibition, % at 38.7 µM; 290,000 compounds, 9.2% hits; AID 2315; in the data active = inhibition mostly above about 28%, no sharp cut-off; inactive = mostly below about 43%; also: 0% is about no effect
Cycloheximide cs: counter-screen hit for Shiga toxin inhibitors, cycloheximide. cell reporter, cycloheximide protein synthesis inhibition counterscreen. max response, %. 300,000 compounds, 12% hits. AID 2314; in the data active = max response mostly above about 13%, no sharp cut-off; inactive = mostly below about 14%; also: read at 38.3 µM for the half of the compounds with a filed dose; 0% is about no effect
HCV inhibitor: HCV inhibition | Huh7.5.1 HCVcc-Cre infection, luciferase reporter, 44 h | Potency, µM (top dose mostly 41.8 µM), for the others: top-dose activity change, negative = inhibition, most hits filed as inhibitors | 340,000 compounds, 3.4% hits | AID 651820; active = well fitted inhibition curve with a large enough effect; inconclusive = small, poorly fitted or top-dose-only effect, or another doubt; inactive = no such curve, though single readings can be large or run the other way; also: potency is read from the fitted curve at half-maximal effect; % is scaled to controls: 0 for no effect and ±100 for the full control effect
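Cells seeded at 1,000/well and cultured 4 h, then compounds added followed by HCVcc-Cre virus (~0.5 moi). After 44 h further culture, luciferase substrate was added, plates held 15 min at room temperature, and luminescence read for 15 sec.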
The depositor's hits bear a star; ? = inconclusive; . = no result shown; + = active, no number; [ ] = remark or other dose.

SMILES	Lassa entry inh	FMDV inh	MARV entry inh	Shiga toxin inh	Cycloheximide cs	HCV inhibitor
CCCCCCCCc1nnc(N)s1	?	-16%	?	7	12*	-10%
c1ccc2c(c1)ccc1[nH]c3c(c12)CCCC3	0.63µM*	-3%	0.5µM*	.	.	?
CCS(=O)(=O)N1CCc2cc(C(=O)Nc3ccc(Br)cc3F)ccc21	?	0%	?	.	.	.
Cc1ccc(C(=O)NC(C(=O)Nc2ccccc2)c2ccccc2)cc1 (configuration not stated)	.	-3%	.	0	7	1%
COc1ccc(CCN2C(=O)c3ccccc3NC2c2cc(Cl)c(O)c(OC)c2)cc1 (configuration not stated)	5.6µM*	-5%	?	-6	-2	-13%
CSc1cccc(NC(=O)c2cccc3cccnc23)c1	7%[46.1 µM]	14%	?	98*	34*	?
COc1cc(NC(=O)c2csc(N)n2)cc(C(=O)Nc2cccc(C(F)(F)F)c2)c1	.	25µM*	.	21	7	?
COc1ccccc1N1CCN(C(=O)COc2ccc(C)cc2Br)CC1	?	-28%	-13%	43	6	?
OCC#Cc1cnc2ccccc2c1	13%	36%	9%	21	26*	4%
O=C(c1ccc(COc2ccc3c(c2)CCC3)o1)N1CCN(c2ccccc2)CC1	?	.	19%	.	.	-27%
COc1ccccc1C1c2ccc3ccccc3c2Oc2ncn(CCCO)c(=N)c21 (configuration not stated)	?	-17%	?	-19	-8	?
CSc1cccc(-n2nnc(-c3nsc(NC(=O)c4cccs4)n3)c2C)c1	?	12%	.	.	.	.
CCCC(=O)n1nc(-c2ccco2)nc1SCc1ccccc1	-10%	37%	16%	+	43*	-10%
O=C(Cn1nc(C(=O)O)c2ccccc2c1=O)Nc1cccc(S(=O)(=O)N2CCOCC2)c1	.	-21%	.	.	.	7%
COc1ccccc1NS(=O)(=O)c1ccc2nc(CCl)[nH]c2c1	4%	-22%	2%[46.1 µM]	-3	16	-17%
COc1ccc(NC(=O)[C@@H](NC(=O)c2ccccc2)C(C)C)cc1S(=O)(=O)N1CCCCC1	-2%	-5%	0.11µM*	11	1	-8%
COc1cccc(C(=O)Nc2ccc(N3CCN(Cc4ccccc4)CC3)cc2)c1	2%	?	?	43*	13	?
COc1cccc(CN(C(=O)c2ccccc2)C2CCS(=O)(=O)C2)c1 (configuration not stated)	18%[46.1 µM]	30%	15%[46.1 µM]	-2	-5	4%
Nc1cccc(C(=O)Nc2ccc3nc(-c4cccnc4)[nH]c3c2)c1	-9%	?	?	-5	-3	?
Cc1ccc(CC2CC(=O)N(c3ccc(Cl)cn3)C2=O)cc1 (configuration not stated)	0%	5%	2%	3	1	11%
CC(C)n1c(O)c(C2c3cc(Cl)ccc3Oc3[nH]c(=O)n(C(C)C)c(=O)c32)c(=O)[nH]c1=O (configuration not stated)	?	3.5µM*	?	-26	-9	5µM*
O=C(COc1ccc2ccccc2c1)Nc1nccs1	?	-35%	?	52*	42*	-16%
CCc1sc(C(=O)Nc2nc(C)cs2)cc1C	.	-12%	?	76*	26*	?
CC1(C)C2CCC1(CS(=O)(=O)N1CCCc3ccccc31)C(=O)C2 (configuration not stated)	0%	36%	-9%	22	18*	7%
O=C(Nc1ccc2[nH]ccc2c1)c1ccccc1	2.8µM*	-48%	6.3µM*	32	27*	18%
SMILES	Lassa entry inh	FMDV inh	MARV entry inh	Shiga toxin inh	Cycloheximide cs	HCV inhibitor
COc1ccccc1/C=C/C(=O)c1ccccc1	.	1%	.	69*	55*	-19%
CCSc1ccccc1C(=O)N1CCN(c2nc3ccccc3s2)CC1	-26%[46.1 µM]	?	.	.	.	.
O=C(NCC(O)c1ccccc1)c1cccs1 (configuration not stated)	.	41%	.	79*	42*	18%
O=C(N[C@H](c1ccccc1)C1CCCC=C1c1ccccc1)C(F)(F)F (some centres not stated)	.	.	-24%[14.2 µM]	.	.	.
O=c1cc(O)cc(/C=C\c2ccc(O)c(O)c2)o1	.	.	15%	.	.	.
CCc1ccc(-n2c(=O)c3c4c(sc3n(Cc3ccccc3C#N)c2=O)CCCC4)cc1	-5%[46.1 µM]	-19%	-7%[46.1 µM]	.	.	.
CN(C)CCNc1oc(-c2ccccc2F)nc1C#N	.	-11%	.	-4	-3	7%
O=C(OCCN1CCCCC1)c1ccccc1Cl	8%	0%	18%	37	29*	-1%
Cc1cccc(C(=O)N2CCc3cc(-c4nc(NC(=O)CN5CCCC5)sc4C)ccc32)c1	?	-21%	10µM*	2	1	13µM*
COc1ccc2oc(=O)cc(CN(C)Cc3ccccc3)c2c1	-23%[46.1 µM]	-5%	?	-5	-4	7.9µM*
CC(C)c1ccc(OCCCCN2CCCCC2)cc1	18%	-10%	11µM*	15	-1	?
Cc1ccsc1CN(C(=O)COc1ccc(Cl)cc1)C1CCS(=O)(=O)C1 (configuration not stated)	-25%[46.1 µM]	-16%	-1%[46.1 µM]	.	.	.
COc1ccc(CC(=O)Nc2cc(S(=O)(=O)N3CCCCC3)ccc2C)cc1OC	?	?	?	-5	-5	10µM*
Nc1nc(NCc2ccccc2)nc(-c2ccccc2)n1	-7%	.	6%	24	11	10µM*
CC(=O)N(C)Cc1ccc(C(=O)CSc2nnc(C3CC3)n2C2CC2)cc1	-19%	-6%	?	.	.	?
COc1ccccc1Nc1nn2c(=O)c3ccc(C(=O)NC(C)c4ccccc4)cc3nc2s1 (configuration not stated)	-12%[46.1 µM]	-10%	.	.	.	.
C/C(=N\NC(=O)c1nonc1N)c1cccs1	10%	44%	?	+	23*	22%
CCCc1cc(=O)oc2cc(OCC(=O)N3C[C@H]4C[C@@H](C3)c3cccc(=O)n3C4)ccc12	.	-16%	.	-3	-2	13%
CC(C)(C)c1ccc(C(=O)Nc2ccc([N+](=O)[O-])cn2)cc1	?	-2%	3%	76*	58*	5%
C=CCNC(=O)C1CCN(c2nc(C)cc(-c3ccccc3)n2)CC1	?	38%	7%	132*	36*	2.8µM*
CCOC(=O)C1(S(=O)(=O)c2ccc(Cl)cc2)CCN(Cc2ccc(C)cc2)CC1	-33%	-24%	?	-9	-2	-29%
COc1cccc(Nc2nc(-c3cccc(N4C(=O)c5ccccc5C4=O)c3)cs2)c1	?	30%	?	30	33*	?
CC(c1ccccc1)n1c(SCC(=O)N2CC(=O)Nc3ccccc32)nc2ccccc2c1=O (configuration not stated)	?	?	?	-12	-7	?
Cc1cc(NC(=NC2CC2)c2ccccc2)n(-c2ccccc2)n1	-1%	-9%	-5%[46.1 µM]	-7	-4	19%
Cc1ccc(-c2cn3cccnc3n2)cc1NC(=O)c1ccc(Br)o1	?	14%	-9%	-5	-2	2%
